# Compound activity (PubChem BioAssay)
# Rows were chosen to be rich in hits. Some 4.5% of all compounds tested hit in one or more screens of this group.
# DAX1 inh-1 = DAX1 (NR0B1) inhibitors, primary screen, cell-based, HEK293, Gal4-DAX1, luciferase luminescence; Nuclear receptor subfamily 0 group B member 1 (Homo sapiens), P51843; HEK293 Gal4-DAX1 luciferase reporter; inhibition, % at 6.75 µM; 0.99% of 340,000 active; AID 504766, 2011;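 active means inhibition above the mean over all tested compounds plus 3 SD, cut at about 4.2% in these data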;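 further: 0% = DAX1-transfected cells with DMSO and 100% = empty-vector control cells with DMSO; inhibition shows as a rise in luminescence from relieved DAX1 repression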
# Target sequence (P51843 207-470 limits assumed): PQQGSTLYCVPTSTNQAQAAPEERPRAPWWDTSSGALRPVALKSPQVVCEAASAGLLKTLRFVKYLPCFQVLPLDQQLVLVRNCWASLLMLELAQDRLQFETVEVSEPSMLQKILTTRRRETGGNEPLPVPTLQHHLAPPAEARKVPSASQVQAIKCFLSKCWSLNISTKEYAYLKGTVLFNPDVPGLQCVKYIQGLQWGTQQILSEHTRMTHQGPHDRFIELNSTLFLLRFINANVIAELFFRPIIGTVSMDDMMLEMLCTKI
# hcDAF-12 act = H. contortus DAF-12 nuclear receptor activators, primary screen, cell-based, luminescence, HEK293, lit1-tk-luc reporter. 1.4% of 370,000 active. activation, % at 6.8 µM. HEK293 hcDAF-12 lit1-tk-luc reporter; 0% DMSO, 100% Δ7-dafachronic acid;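 active means activation above the mean of all tested compounds plus 3 SD, cut at about 5.5% in these data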;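 further: 100% = response to 3 µM Δ7-dafachronic acid high control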
# DAX1 inh-2 = DAX1 (NR0B1) inhibitors on StAR promoter, primary screen, cell-based, luminescence, SF-1 (NR5A1), full-length DAX-1 | inhibition, % at 6.8 µM | HEK293T StAR-luciferase reporter, SF-1/DAX-1 repression relief | 1.1% of 370,000 active | AID 652010, 2013;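 active means inhibition above the mean over all tested compounds plus 3 SD, cut at about 3.6% in these data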;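 further: 0% = DAX-1 cells with DMSO and 100% = cells lacking DAX-1 with DMSO; higher inhibition means more luminescence from relief of DAX-1 repression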
# ssDAF12 agonist = S. stercoralis DAF-12 nuclear receptor activators, primary screen, cell-based, luminescence, HEK293, GRIP1 co-expression, lit1-tk-luc. HEK293 ssDAF-12/GRIP1 lit1-tk-luc reporter; % of 3 µM dafachronic acid response. activation, % at 6.8 µM. 1% of 370,000 active. Nuclear hormone receptor DAF-12 (Strongyloides stercoralis). AID 652126, 2013;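 active means activation above the mean over all tested compounds plus 3 SD, cut at about 0.9% in these data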;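 further: 0% = DMSO-only wells and 100% = 3 µM delta7-dafachronic acid wells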
# FXN GAA850 act = FXN promoter activators, primary screen, cell-based, luciferase luminescence, HEK293 lucGAA850; HEK293 lucGAA850 FXN promoter luciferase reporter, 24 h; percent of 10 µM SAHA response; activation, % at 6 µM; 0.56% of 360,000 active; AID 540364, 2011;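 active means activation above the average of all compounds screened plus 3 SD, cutoff fixed separately per campaign, cut at about 7.5% in these data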;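 further: 0% = DMSO wells and 100% = 10 µM SAHA wells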
# hgDAF12 agonist = H. glycines DAF-12 receptor agonists, primary screen, cell-based, luminescence, HEK293, GAL4 fusion, UAS-luciferase; HEK293 GAL4-hgDAF12 UAS-luciferase reporter, agonist luminescence; normalized to butyrate control; 1.8% of 370,000 active; Nuclear hormone receptor DAF-12 (Heterodera glycines), GAL4 fusion; activation, % at 6.8 µM;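 active means activation above a cutoff set at the mean of all screened compounds plus 3 SD, cut at about 10% in these data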;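 further: 0% = DMSO wells and 100% = sodium butyrate wells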
# GAA30 counter = GAA30 FXN promoter activators, confirmation, counter-screen for GAA850 frataxin promoter activator project, cell-based, luminescence, HEK293, lucGAA30, triplicate; activation, % at 6 µM; HEK293 lucGAA30 FXN promoter luciferase, 24 h; DMSO = 0%, 5 µM ipriflavone = 100%; 66% of 1,900 active; shares compounds with FXN GAA850 act;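 active means mean activation above the mean of solvent-only control wells plus 3 SD, cut at about 22% in these data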;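 further: counterscreen of GAA850 promoter hits where activity marks nonselective or luminescence artifacts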
# GAA850 confirm = FXN GAA850 promoter activators in reporter cells, confirmation, cell-based, luminescence, HEK293 lucGAA850, triplicate. AID 588351, 2011. HEK293 lucGAA850 FXN promoter luciferase reporter, 24 h; 100% = activation by SAHA. activation, % at 6 µM. 86% of 1,900 active. shares compounds with FXN GAA850 act;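 active means mean activation above a set limit taken from the primary screen, cut at about 8% in these data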;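 further: 0% = DMSO wells and 100% = 10 µM SAHA wells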
# * = called active by the depositor; . = no result shown; ! = not active in a repeat.
SMILES,DAX1 inh-1,hcDAF-12 act,DAX1 inh-2,ssDAF12 agonist,FXN GAA850 act,hgDAF12 agonist,GAA30 counter,GAA850 confirm
O=C(CCl)Nc1ccc(N2CCCCCC2)cc1,-1,-1,-2,-1,7.7*,-6,10,29*
Cn1c(SCc2ccccc2)nc(N)c(N=O)c1=O,.,-2,-1,-1,11*,-3,-10,19*
CC(=O)Oc1c(Cl)cc(Cl)cc1/C=C/c1ccc2ccccc2n1,-1,1,1,-1,1,1,.,.
Cc1ccc(Nc2cc(C)nc(NCc3ccccc3)n2)cc1,-1,-3,-1,-1,13*,-2,19,15*
Cc1nc(-c2nc(-c3c(C(=O)NN)noc3C)cs2)cs1,0,4,1,-1,8.3*,6,88*,27*
CSC[C@H]1CN(c2ccccc2)C(=O)[C@@H]1CC(=O)Nc1ccc(Br)cc1,2,-3,0,-1,1,-2,.,.
Cc1cccc(Nc2nc(-c3sc(C)nc3C)cs2)c1,1,1,-1,-1,8.5*,1,97*,32*
COc1ccc(N=Nc2ccc(O)c3ncccc23)cc1,1,-1,0,-1,4,3,.,.
COc1cc(/C=N/NC(=S)Nc2cccc(C(=O)O)c2)ccc1O,-5,0,0,-1,4,9,.,.
Cc1cc(Br)cn2c(Cc3ccccc3C(F)(F)F)c(-c3ccco3)nc12,.,-1,-1,-1,.,-2,.,.
CCN(C[C@@H]1[C@@H](c2ccccc2)[C@H](CO)N1S(C)(=O)=O)C(=O)C1CCC1,.,1,1,-1,.,5,.,.
COc1ccc(-c2nnc(SCc3c(C)noc3C)n2N)cc1OC,0,0,1,-1,2,-1,.,.
CN(CCO)c1ccc2c(c1)Oc1ccccc1CN(Cc1cn(Cc3ccccc3C(F)(F)F)nn1)S2(=O)=O,.,-2,2,-1,.,1,.,.
O=C(Cn1c(=O)oc2ccccc21)N1CCN(S(=O)(=O)c2ccccc2)CC1,2,1,-2,-1,0,0,.,.
CS(=O)(=O)c1ccc(S(=O)CC(=O)OCc2ccccc2)c([N+](=O)[O-])c1 (stereo unspecified),-3,-2,-1,-2,95*,-10,-91,-17
CCOC(=O)C1=NOC(C(=O)Nc2cc(C)cc(C)c2)(C(=O)C2CC2)C1 (stereo unspecified),.,-2,1,-1,.,1,.,.
Cc1ccnc(NC(=O)CCCOc2cc(=O)n(C)c3ccccc23)c1,7.0*,-1,0,0,8.8*!,2,68*,61*
CC(=O)Nc1ccc(NC(=O)C2CCCN2C(=O)Nc2ccccc2[N+](=O)[O-])cc1 (stereo unspecified),0,-2,0,-1,-1,-2,.,.
c1ccc2c(c1)nnn2-c1ncnc2sccc12,1,0,0,-1,10*,1,93*,31*
Nc1ccccc1C#CC(=O)c1ccccc1,-1,1,1,-1,14*,-2,-8,0
CCCCOc1ccc(C2=NNC(=O)CC2)cc1,3,0,0,-1,10*,7,42*,15*
CSCCC(C(=O)Nc1c(C)cccc1C)n1c(-c2cnc(C)cn2)nc2ccccc21 (stereo unspecified),.,-1,0,-1,.,0,.,.
COCc1cc(C)nc2sc(C(=O)Nc3cccc(OC)c3)c(N)c12,4.9*,6,1,0,7.7*,10*,115*,38*
COC(=O)Cc1cc(C)cc2c(=O)cc(-c3ccoc3)oc12,.,-1,-1,-1,2,-1,.,.
CN(C)c1ccc(C(=O)/C=C/c2cccnc2)cc1,0,1,0,-1,8.8*,1,119*,37*
SMILES,DAX1 inh-1,hcDAF-12 act,DAX1 inh-2,ssDAF12 agonist,FXN GAA850 act,hgDAF12 agonist,GAA30 counter,GAA850 confirm
CN(C)CCn1c(=O)n(-c2cccc(Cl)c2)c(=O)c2c3c(sc21)CCCCC3,1,0,0,-2,13*,-3,22*,13*
Nc1nc2sc3c(c2c(=O)s1)CCCC3,1,3,1,-1,8.2*,8,70*,28*
Cc1cc(C(=O)Nc2sc(C)c(-c3ccc(F)cc3)c2C(N)=O)no1,3,2,1,0,8.4*,6,106*,31*
NC(=S)N/N=C/c1cn(-c2ccccc2)nc1-c1cccnc1,-2,-1,0,-1,7.8*,-1,63*,19*
COc1cc(/C=C/c2ccc3cccc(O)c3n2)cc(Br)c1OC,2,1,1,0,9.2*,12*,-46,-1
CCC(C)NC(=O)c1ccc(N2CC3CC(C2)c2cccc(=O)n2C3)c(NC(=O)c2c(F)cccc2F)c1 (stereo unspecified),1,1,-1,-1,0,-3,.,.
COc1ccc(C2=C(N)c3ccccc3C2=O)cc1,4,.,.,.,7.7*,.,102*,33*
CC1(C)CC2CC(C)(CN2C(=O)c2ccc([N+](=O)[O-])cc2)C1 (stereo unspecified),-2,-1,-1,-1,0,-3,.,.
Oc1ccc(/C=N/N=C/c2ccc(O)c(O)c2)cc1O,-1,2,1,-1,8.2*,-4,33*,16*
